Results on 21 compounds are retold here after PubChem BioAssay (NCI).

This is part of a sample that, as a whole, favours compounds with a hit. Of some 79,000 tested, about 15% had one in any assay. Unmarked numbers belong to inactive results. Activity calls are given as the source filed them. Rule as the data show it: active = growth inhibition above about 70%; inactive = the rest.

Assay [1] is described as follows: NCI Yeast Anticancer Drug Screen. Data for the rad50 strain (AID 155).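 Also: 0% = growth of vehicle-only cultures of the same strain.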 The note with it: S. cerevisiae rad50 strain growth inhibition; at 50.0 µM; hits give high values. Summed up:
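Readout: growth inhibition relative to vehicle-treated cultures. Compound exposure was carried out in a genetically defined yeast strain deficient in DNA damage repair.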

A short description of assay [2]: NCI Yeast Anticancer Drug Screen. Data for the mec2-1 strain (AID 157). The conditions noted are these: S. cerevisiae mec2-1 strain, at 50.0 µM, hits give high values. Summed up: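 Test agents were screened against the mec2-1 yeast strain, with defined DNA repair or cell cycle alteration. Growth was scored as inhibition against vehicle-only controls.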
Assay [3] can be described thus: NCI Yeast Anticancer Drug Screen. Data for the sgs1 mgt1 strain (AID 161).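 Also: 0% = growth of cultures given vehicle only.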 The conditions noted are these: S. cerevisiae sgs1 mgt1 strain, at 50.0 µM, hits give high values. The method, boiled down:
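Inhibition of yeast growth, normalised to vehicle-treated controls, is reported for a strain bearing genetic alterations in DNA damage repair.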

Assay [4] is described as follows: NCI Yeast Anticancer Drug Screen. Data for the cln2 rad14 strain (AID 165).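 Also: 0% = growth equal to vehicle treated cultures.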 The note with it: S. cerevisiae cln2 rad14 strain, at 50.0 µM, hits give high values. Summed up:
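Growth of compound-exposed yeast (cln2 rad14 genotype) measured and expressed as inhibition relative to vehicle.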

A short description of assay [5]: NCI Yeast Anticancer Drug Screen. Data for the bub3 strain (AID 167). The note with it: S. cerevisiae bub3 mutant strain, at 50.0 µM, hits give high values. The method, boiled down: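 Readout: yeast growth inhibition, expressed relative to vehicle-only wells. The test organism is a mutant strain from a panel with lesions in DNA repair or checkpoint genes.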
Assay [6] is described as follows: NCI Yeast Anticancer Drug Screen. Data for the mlh1 rad18 strain (AID 175). The conditions noted are these: S. cerevisiae mlh1 rad18 strain growth inhibition; at 50.0 µM; hits give high values. Summed up: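 In this whole-cell yeast screen, a strain with altered DNA damage repair is challenged with compound, and its growth is measured against matched vehicle-treated controls.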

Turning to `N#Cc1nc(C2=C(Cl)c3ccccc3OC2)[nH]c1C#N`, the growth inhibition in assay [1] is 40%; in assay [2] it was 42.9%; in assay [3], 46.5%; in assay [4], 56.5%; in assay [5] it was 50.6%; in assay [6], 31.8%.
In the case of `COc1c2c(cc3c1[C@@H]1Oc4c(ccc(O)c4CC=C(C)C)[C@@H]1CO3)OC(C)(C)C=C2`, the growth inhibition was 45.5% in assay [1]; 52.7% in assay [2]; 36.9% in assay [3]; 55.2% in assay [4]; 44.5% in assay [5]; 41.4% in assay [6].
Regarding `O=C1NC(=O)C(c2ccc(Br)c3ccccc23)=C1O`, the growth inhibition in assay [1] is 9.2%; in assay [2] it was -4.75%; in assay [3], 3.05%; in assay [4], -44.5%; in assay [5] it was -5.25%; in assay [6] it was -6.25%.
`COc1cc2c(cc1OC)C(C(CBr)CBr)N(C1CCCC1)CC2` (stereo unspecified): the growth inhibition in assay [1] is -8.2%; in assay [2] it was -15.3%; in assay [3], 13.6%; in assay [4], -19.9%; in assay [5] it was -12.4%; in assay [6], 11.6%.
For the compound `Clc1ccc(CSc2cnnc(SCc3ccc(Cl)cc3Cl)c2SCc2ccc(Cl)cc2Cl)c(Cl)c1`, the growth inhibition was 5.9% in assay [1]; 5.9% in assay [2]; 8.05% in assay [3]; 2.25% in assay [4]; -5.15% in assay [5]; -6.6% in assay [6].
As to `O=C(NCCCl)NCc1ccccc1`, the growth inhibition in assay [1] was -10.9%; in assay [2] it was 2.35%; in assay [3], 1.4%; in assay [4] it was -40.1%; in assay [5] it was -15.2%; in assay [6], -2%.
For the compound `COc1cc(NCCCCCN2C(=O)c3ccccc3C2=O)c2ncccc2c1`, the growth inhibition in assay [1] was 13.9%; in assay [2], 13.2%; in assay [3], 17.4%; in assay [4], 11%; in assay [5] it was 10.7%; in assay [6] it was 0.1%.
`CC[N+](CC)(CCO)CCCCCCCCCC[N+](CC)(CC)CCO`: the growth inhibition in assay [1] was 29.6%; in assay [2], -4.15%; in assay [3] it was 10.6%; in assay [4], -15.3%; in assay [5], -1.15%; in assay [6], 9.2%.
Consider `CCC(=O)C(C)C1=Nc2nnc(CCCCCCCc3nnc4n3C(=O)C(C(C)C(=O)CC)=N4)n2C1=O` (stereo unspecified), for which the growth inhibition is -13.7% in assay [1]; 12.3% in assay [2]; 11.8% in assay [3]; -7.4% in assay [4]; -3.05% in assay [5]; -4.35% in assay [6].
As for `O=C(CI)Nc1ccc2oc(=O)c(C(=O)O)cc2c1`, the growth inhibition is -7% in assay [1]; -6.05% in assay [2]; 4.85% in assay [3]; -64.4% in assay [4]; -2.9% in assay [5]; -12.8% in assay [6].
As to `O=C(O)CSc1ncccc1[N+](=O)[O-]`, the growth inhibition in assay [1] is 8.85%; in assay [2], -0.65%; in assay [3], -6.05%; in assay [4] it was 12.9%; in assay [5], -32.6%; in assay [6], 4.35%.
`Cc1cc(=O)oc2c(-c3ccccc3)nnc(Cl)c12`: the growth inhibition is 21.4% in assay [1]; 15% in assay [2]; 16.2% in assay [3]; 13.9% in assay [4]; 18.1% in assay [5]; 40.5% in assay [6].
`NC(=O)C[n+]1cccc(C(=O)Nc2ccccc2)c1`: the growth inhibition is 17.4% in assay [1]; 4.45% in assay [2]; 7.25% in assay [3]; -43.2% in assay [4]; 23.2% in assay [5]; 10.7% in assay [6].
Take `CCCn1cnc2c(SCC(=O)O)nc(N)nc21`: the growth inhibition in assay [1] was -33.3%; in assay [2], -18.9%; in assay [3], -24.4%; in assay [4] it was -26.1%; in assay [5], -22.1%; in assay [6] it was -8.9%.
Consider `CCCCCCCCCCCCCCCc1cc(O)ccc1N=O`, for which the growth inhibition in assay [1] is -3.8%; in assay [2], -16.5%; in assay [3], -8.3%; in assay [4], -3.45%; in assay [5], -1.05%; in assay [6], -11.7%.
As for `COc1ccccc1/C=C1/C(=O)ON=C1C`, the growth inhibition was 0.05% in assay [1]; -21.1% in assay [2]; -11.9% in assay [3]; 9.6% in assay [4]; -17.1% in assay [5]; -18.5% in assay [6].
As for `CCc1ccc(O)c(CN2CCN(Cc3cc(CC)ccc3O)CC2)c1`, the growth inhibition was -2.85% in assay [1]; -15.7% in assay [2]; 20.5% in assay [3]; -18.4% in assay [4]; -4.8% in assay [5]; 17.1% in assay [6].
Consider `CC(C)/C=N\N1C(N)=C(C#N)C(C#N)(C#N)C1C(C)C` (stereo unspecified), for which the growth inhibition is -0.65% in assay [1]; 10.5% in assay [2]; -35.3% in assay [3]; -19.4% in assay [4]; -12.2% in assay [5]; -41.3% in assay [6].
Consider `CCC(NC(C)c1ccccc1)C(O)c1ccc(OCc2ccccc2)c(OCc2ccccc2)c1` (stereo unspecified), for which the growth inhibition is 88.6% (active) in assay [1]; 91.5% (active) in assay [2]; 92.3% (active) in assay [3]; 91.3% (active) in assay [4]; 91.5% (active) in assay [5]; 87.7% (active) in assay [6].
Consider `O=C(C[n+]1ccncc1)c1ccc2c(c1)CCCC2`, for which the growth inhibition is -8.7% in assay [1]; 10.8% in assay [2]; 14.7% in assay [3]; -5.95% in assay [4]; 46.1% in assay [5]; 20.5% in assay [6].
As to `CN(CCOc1ccccc1)Cc1ccccc1`, the growth inhibition in assay [1] was 33.1%; in assay [2], 7.15%; in assay [3], 50.7%; in assay [4] it was 31.3%; in assay [5] it was 40.1%; in assay [6] it was 34.4%.
